Screening data deposited in PubChem BioAssay by National Center for Advancing Translational Sciences (NCATS).
GALK inh: inhibitors of human galactokinase (GALK). P51570. recombinant GALK, Kinase-Glo ATP luminescence, 1 h. Potency, µM (highest dose often 57.5 µM), most hits filed as inhibitors. 44,000 tested, under 10 active. AID 1347072
Target sequence (P51570 whole entry, looked up): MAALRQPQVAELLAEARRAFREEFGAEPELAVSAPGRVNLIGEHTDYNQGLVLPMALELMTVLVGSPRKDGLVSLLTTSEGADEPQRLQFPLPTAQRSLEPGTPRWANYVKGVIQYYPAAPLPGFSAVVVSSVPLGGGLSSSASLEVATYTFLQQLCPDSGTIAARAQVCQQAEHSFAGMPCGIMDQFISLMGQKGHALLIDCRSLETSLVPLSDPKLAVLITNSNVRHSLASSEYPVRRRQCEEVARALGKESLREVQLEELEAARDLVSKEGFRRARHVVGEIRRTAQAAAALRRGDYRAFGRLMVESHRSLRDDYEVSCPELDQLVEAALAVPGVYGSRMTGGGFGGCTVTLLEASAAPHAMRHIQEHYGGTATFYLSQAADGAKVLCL
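5 nM GALK; 35 uM ATP; 100 uM D-galactose; 20 mM HEPES pH 8.0, 5 mM MgCl2, 60 mM NaCl, 1 mM DTT, 0.01% BSA; 1 h RT; Kinase-Glo Plus luminescence.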
NTMT1 inhibitor: NTMT1 methyltransferase inhibition | NTMT1 MTase-Glo SAH luminescence, purified enzyme | Potency, µM (series often up to 114 µM), usual class: inhibitors | actives 2.5% (n = 59,000) | Q9BV86 | AID 1645870; further: nearly all actives have a fitted effect of over 65% in size
Target sequence (Q9BV86 whole entry, looked up): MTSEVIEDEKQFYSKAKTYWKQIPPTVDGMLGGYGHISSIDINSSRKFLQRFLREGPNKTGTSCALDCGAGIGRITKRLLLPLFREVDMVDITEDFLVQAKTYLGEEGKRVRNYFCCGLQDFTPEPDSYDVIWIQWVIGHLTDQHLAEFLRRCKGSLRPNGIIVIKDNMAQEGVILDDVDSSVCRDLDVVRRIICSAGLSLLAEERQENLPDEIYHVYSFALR
HTT prom inh: inhibitors of huntingtin promoter activity; AID 1508623; actives 0.93% (n = 48,000); Potency, µM (highest dose often 57.5 µM), actives largely listed as inhibitors; HEK293 HTT promoter firefly luciferase reporter, 24 h; further: nearly all actives have a fitted effect of over 50% in size
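Firefly luciferase readout (Dual-Glo, 10 min RT) after 24 h, 37 °C compound exposure (final up to 57.5 uM) of HEK293 reporter cells cultured 24 h beforehand; PTC124 at 50 uM final as control inhibitor; activity scaled vehicle 0%, zero RLU -100%.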
OvCa metastasis: inhibitors of ovarian cancer cell adhesion and invasion in omental model | SKOV3ip1-GFP adhesion/invasion on 3D omental model, fluorescence | Potency, µM (titrated, usually from 45.8 µM), most hits filed as inhibitors | actives 0.1% (n = 46,000); further: nearly all actives have a fitted effect of over 65% in size
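Adhesion/invasion was scored as fixed GFP-labeled SKOV3ip1 cell counts (488/509 nm), normalized to DMSO and tomatine controls. Cancer cells in serum-free medium, with four compound doses (0.36-46 umol/L), sat 2 hr at RT then 16 hr at 37 C on a 48 hr fibroblast/mesothelial/ECM culture.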
TSG101-PTAP inh: TSG101-PTAP interaction inhibition, HIV-1 budding; Q99816; Potency, µM (highest dose often 115 µM), most hits filed as inhibitors; 44,000 tested, under 10 active; Fluorescence polarization, FITC-PTAP peptide/Tsg101, 20 min
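FITC-labeled PTAP peptide (50 nM final) binding to Tsg101 binding domain (10 uM final) read by fluorescence polarization after 20 min at r.t. in HEPES pH 7.5 buffer. Actives by CRC class, <25 µM.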
HTT-AS promoter: activators of huntingtin-antisense promoter activity | HEK293 HTT-AS promoter firefly luciferase reporter, 24 h; response scale: percent change from vehicle, -100% = no light | Potency, µM (highest dose often 57.5 µM), hits mostly activators | actives 0.24% (n = 48,000) | AID 1508624; further: nearly all actives have a fitted effect of over 55% in size
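Quantitative HTS used concentration series of up to 57.5 uM final on HEK293 luciferase reporter cells, 24 h at 37 degrees C. Readout was Dual-Glo firefly luminescence.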
Hits are given with their value; 0 = inactive; ? = inconclusive; - = no result shown; ! = not active in a repeat; [ ] = dose if it differs, or a comment. Compounds with a hit are over-represented: about 2.5% of the library has one in this group of screens. The call rests on the fitted dose curve; in most records, active means well fitted curve in the direction sought with a large enough effect; inconclusive means small, poorly fitted or top-dose-only effect, or another doubt; inactive means no such curve, though single readings can be large; an effect the other way counts as inactive or inconclusive.

SMILES	GALK inh	NTMT1 inhibitor	HTT prom inh	OvCa metastasis	TSG101-PTAP inh	HTT-AS promoter
N#Cc1cc2cc(CN3CCC(Nc4ncnc5sc(CC(F)(F)F)cc45)CC3)c(O)cc2n1Cc1cn[nH]c1	-	0	-	-	-	-
CC(=O)c1cc2c(o1)C(=O)c1ccccc1C2=O	-	0	-	-	-	-
CCCCOc1ccc(C(=O)NCCc2csc(-c3ccc(OC)cc3)n2)cc1	0	0	22µM	0	0	0
COC(=O)c1ccccc1NC(=O)c1ccccc1OC(F)F	-	0	-	-	-	-
Oc1ccc2nc(CN3CCC(Cc4ccccc4F)CC3)[nH]c2c1	-	0	-	-	-	-
Cc1cc(NCc2ccc(Cl)cc2)n2cnnc2n1	0	0	25.1µM	0	0	0
CCOC(=O)c1nn(-c2ccccc2)c(=O)c2c(N)scc12	-	50µM	-	-	-	-
Cc1ccc(Cl)cc1N1CCN(CCCNC(=O)c2ccc3nc(N4CCCCC4)sc3c2)CC1	0	?	?	0	0	0
COc1cc(OC)cc(C(=O)Nc2ccc3nc4n(c(=O)c3c2)CCCCC4)c1	0	45µM	0	0	0	?
CC(C)c1ccc(CO)cc1O[C@@H]1O[C@H](CO)[C@@H](O)[C@H](O)[C@H]1O	-	0	-	-	-	-
O=C(O)c1ccc2cc(-c3ccc(O)c(C45CC6CC(CC(C6)C4)C5)c3)ccc2c1	-	50.1µM!	0	0	-	0
CC(=O)c1ccc(N2CCN(C(=O)Nc3cn(CC(C)C)c(=O)c4ccccc34)CC2)cc1	0	0	0	0	0	0
CC(C)(C)C1CCc2nc(NC(=O)COc3ccccc3[N+](=O)[O-])sc2C1 (configuration not stated)	0	0	4.5µM	0	0	0
CC(C)c1onc(-c2c(Cl)cccc2Cl)c1COc1ccc(/C=C/c2cccc(C(=O)O)c2)c(Cl)c1	-	32µM	-	-	-	-
Cc1ccc(C(=O)Nc2noc3ccccc23)cc1	-	25.1µM	-	-	-	-
O=C1NC(=O)/C(=C/c2ccc3nccnc3c2)S1	-	0	-	-	-	-
COc1ccc(CNC(=O)c2nc(S(=O)(=O)Cc3ccccc3)ncc2Cl)cc1	0	0	?	3.5µM	0	0
O=[N+]([O-])c1ccc(-[n+]2nc(-c3ccccc3)nn2-c2ccc(I)cc2)cc1	-	0	-	-	-	-
Cc1nc(NC(=O)N2CCCC2C(N)=O)sc1-c1csc(C(C)(C)C)n1 (configuration not stated)	-	0	-	-	-	-
COc1ccc(COc2ccc(-c3nc4ccccc4[nH]3)cc2)cc1OC	-	0	-	-	-	-
O=S(=O)(c1cccc2c(I)cccc12)N1CCCNCC1	-	40µM!	-	-	-	-
Fc1ccc(Nc2nc(-c3ccnc(C(F)(F)F)c3)nc3ccccc23)cc1F	-	0	-	-	-	-
C=C1c2cccc(O)c2C(O)=C2C(=O)[C@]3(O)C(O)=C(C(N)=O)C(=O)[C@@H](N(C)C)[C@@H]3[C@@H](O)[C@H]12	-	25.1µM	0	-	-	0
Cc1cc(-c2nc(C(=O)Nc3cn(C4CCOCC4)nc3C(N)=O)co2)ccn1	-	0	-	-	-	-
CCOc1ccc(-c2cc(CCCC(=O)NCCc3cc(OC)c(OC)c(OC)c3)no2)cc1	0	0	15.8µM	0	0	0
SMILES	GALK inh	NTMT1 inhibitor	HTT prom inh	OvCa metastasis	TSG101-PTAP inh	HTT-AS promoter
Cn1nnnc1SCCCNCc1ccccc1OCc1ccccc1Cl	0	?	14µM	0	0	0
COC(=O)c1scc(-c2ccc(C)cc2)c1S(=O)(=O)Nc1cc(OC)c(OC)c(OC)c1	0	89.1µM	0	0	0	0
Cc1ccc(-c2nc3ccccn3c2Nc2ccc3c(c2)OCO3)cc1	0	?	0	0	0	0
Nc1nc(CC(=O)Nc2ccc(CCNCC(O)c3ccccc3)cc2)cs1 (configuration not stated)	-	0	-	-	-	-
O=C(Nc1cccc(-c2nn3c(=O)cc(N4CCNCC4)nc3s2)c1)c1ccon1	-	0	-	-	-	-
COc1ccccc1OCC(=O)NC1CC(=O)N(c2ccc3c(c2)OCCO3)C1 (configuration not stated)	0	0	0	0	0	0
CCOc1ccc(-c2cn3c(n2)sc2cc(C(=O)NCCCN4CCCCC4)ccc23)cc1	0	50.1µM	?	11.2µM	0	0
Cc1ccc(OCCn2c(CCNC(=O)OC(C)(C)C)nc3ccccc32)cc1	-	0	-	-	-	-
N#Cc1ccccc1CCc1nc2ncc(Br)cc2[nH]1	-	0	-	-	-	-
Cc1cccc(N2CCN(c3ccc(NC(=O)c4ccccc4)cc3C(=O)O)CC2C)c1 (configuration not stated)	0	0	0	0	0	0
O=c1oc2ccccc2n1CCCOc1ccccc1Cl	0	0	0	0	0	7.9µM
CC1=C(C(=O)Nc2ccc(Cl)cc2)C(c2ccccc2)n2ncc(C(=O)Nc3ccccc3)c2N1 (configuration not stated)	0	0	25µM	?	0	0
COc1cc(NS(=O)(=O)c2cc(Br)cc3c2N(C(=O)C2CC2)CC3)cc(OC)c1	0	0	15.8µM	0	0	0
Cc1ccc(NC(=O)c2cccc(N3CCCS3(=O)=O)c2)cc1	0	0	0	0	0	?
CCOC(=O)N1CCN(C(=O)Cn2sc3nc(C)cc(C)c3c2=O)CC1	-	3.2µM	-	-	-	-
N#C/C(=C\c1ccc(-c2cc(Cl)ccc2Cl)o1)C(=O)Nc1ccccc1C(=O)O	0	10µM	0	0	0	0
COc1ccccc1N=c1scc(-c2ccc(S(=O)(=O)N3CCCC3)cc2)n1C	0	0	3.2µM	0	0	0
O=c1c(Nc2ccc(Br)c(Br)c2)c(Nc2nnc(-c3ccncc3)s2)c1=O	-	79.4µM	-	-	-	-
O=C(O)[C@@H]1C[C@H]2C[C@@H](CCc3nn[nH]n3)CC[C@H]2CN1	-	0	-	-	-	-
O=C(O)C1CN(Cc2ccc(-c3nc4cc(Cc5ccccc5F)ccc4s3)c(F)c2)C1	-	0[12.6 µM]	-	-	-	-
CCC(C)C(=O)Oc1cc(C)ccc1C1(COC(=O)C(C)C)CO1 (configuration not stated)	-	0	-	-	-	-
COC(=O)c1ccc(CN(Cc2ccc(OC)c(OC)c2)S(=O)(=O)c2cc(C(=O)Nc3cccc(C)c3)ccc2F)cc1	0	0	0	0	0	0
COc1cc(NC(=O)CSc2nc(-c3ccco3)cc(C(F)(F)F)n2)cc(OC)c1OC	0	0	13µM	0	0	0
